# Source: PubChem
# DAX1 inh-1 – DAX1 (NR0B1) inhibition, primary screen | HEK293T StAR-luciferase reporter, SF-1/DAX-1 repression relief | inhibition, % at 6.8 µM | hit rate 1.1% among 370,000;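 active = inhibition above the mean over all tested compounds plus 3 SD, cut at about 3.6% in these data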;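 also: 0% = DAX-1 cells with DMSO and 100% = cells lacking DAX-1 with DMSO; higher inhibition means more luminescence from relief of DAX-1 repression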
# DAX1 inh-2 – inhibitors of human orphan nuclear receptor DAX1 (NR0B1); P51843; HEK293 Gal4-DAX1 luciferase reporter, luminescence; inhibition, % at 6.75 µM; hit rate 0.99% among 340,000; AID 504766;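 active = inhibition above the mean over all tested compounds plus 3 SD, cut at about 4.2% in these data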;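 also: 0% = DAX1-transfected cells with DMSO and 100% = empty-vector control cells with DMSO; inhibition shows as a rise in luminescence from relieved DAX1 repression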
# Target sequence (P51843 207-470 limits assumed): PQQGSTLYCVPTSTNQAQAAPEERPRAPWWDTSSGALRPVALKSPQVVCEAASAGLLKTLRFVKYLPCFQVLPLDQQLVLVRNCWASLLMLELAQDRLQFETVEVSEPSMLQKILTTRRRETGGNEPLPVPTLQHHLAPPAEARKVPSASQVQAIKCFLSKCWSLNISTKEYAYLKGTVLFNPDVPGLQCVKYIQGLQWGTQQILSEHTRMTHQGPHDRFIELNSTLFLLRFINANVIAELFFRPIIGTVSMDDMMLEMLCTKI
# hcDAF-12 act – activates DAF-12 receptor from parasite H. contortus; HEK293 hcDAF-12 lit1-tk-luc reporter, luminescence; 0% DMSO, 100% Δ7-dafachronic acid; activation, % at 6.8 µM; hit rate 1.4% among 370,000; AID 652067;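 active = activation above the mean of all tested compounds plus 3 SD, cut at about 5.5% in these data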;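 also: 100% = response to 3 µM Δ7-dafachronic acid high control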
# PolyA inhibitor – blocks polyadenylation in yeast reporter cells; AID 1875; S. cerevisiae SKY197-pL101 polyadenylation reporter, beta-gal luminescence; efflux-impaired pdr1/pdr3 knockout yeast; score 100 = 6 SD above DMSO; activity score, % at 12 µM; hit rate 0.02% among 300,000;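 active = lowest replicate activity score at least 50, where 100 means six control SD above control mean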;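 also: yeast exposed to compound for 9 h at 30 °C; higher score means more reporter readthrough which indicates perturbed polyadenylation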
# hgDAF12 agonist – agonists of H. glycines DAF-12 nuclear receptor; HEK293 GAL4-hgDAF12 UAS-luciferase reporter, agonist luminescence; normalized to butyrate control; activation, % at 6.8 µM; hit rate 1.8% among 370,000;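 active = activation above a cutoff set at the mean of all screened compounds plus 3 SD, cut at about 10% in these data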;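 also: 0% = DMSO wells and 100% = sodium butyrate wells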
# ssDAF12 agonist – activates DAF-12 receptor from parasite S. stercoralis | HEK293 ssDAF-12/GRIP1 lit1-tk-luc reporter, luminescence; % of 3 µM dafachronic acid response | activation, % at 6.8 µM | hit rate 1% among 370,000 | AID 652126;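 active = activation above the mean over all tested compounds plus 3 SD, cut at about 0.9% in these data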;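 also: 0% = DMSO-only wells and 100% = 3 µM delta7-dafachronic acid wells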
# LXR ag – counter-screen for hcDAF-12 agonists: agonists of human LXR-beta; activation, % at 6.8 µM; shares compounds with hcDAF-12 act; HEK293 Gal4-LXR tk-luc reporter, luminescence, 24 h; normalized: DMSO 0%, positive control 100%; AID 743027; 3,400 tested, under 10 active;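 active = mean percent activation of the reporter above a cutoff set as the average over tested compounds plus their standard deviation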
# hcDAF12 conf – hcDAF-12 agonism, confirmation assay | shares compounds with hcDAF-12 act | activation, % at 6.8 µM | hit rate 61% among 3,400 | HEK293 hcDAF-12 lit1-tk-luc reporter, luminescence; % of Δ7-dafachronic acid response;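 active = mean activation across triplicate tests above the threshold derived from the earlier primary screen, cut at about 5.5% in these data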;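 also: 0% = DMSO only wells and 100% = 3 µM Δ7-dafachronic acid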
# Numbers without * were called inactive; . = no result given. Most compounds without a hit are left out; they make up all but 4.1% or so of the library.
SMILES,DAX1 inh-1,DAX1 inh-2,hcDAF-12 act,PolyA inhibitor,hgDAF12 agonist,ssDAF12 agonist,LXR ag,hcDAF12 conf
Cc1ccc(C(=O)Nc2ccccc2C(=O)NC(CC(=O)O)C(=O)O)cc1 (centres undefined),1,0,7.0*,-10,7,1,0,3
CC/C(=N\NC(=O)C1CCCC1)c1cccc(Br)c1,2,2,6.8*,.,7,1.8*,0,3
CCOC(=O)/C(C#N)=C1\CCCN1CC(N)=S,-1,1,0,-6,0,-1,.,.
c1ccc(-c2nc3c4ccccc4ccn3c2CN2CCCCC2)cc1,0,1,3,-8,4,0,.,.
CCCCOc1ccc(-c2nnc(-c3ccncc3)o2)cc1,1,0,1,-7,8,0,.,.
CCC1CCCCN1C(=O)CCCc1ccccc1 (centres undefined),1,1,1,8,3,0,.,.
O=C(COC(=O)c1n[nH]c2ccccc12)Nc1ccccc1F,2,2,6.8*,.,7,1.8*,1,8.2*
C(=N\NC1=Nc2cccc3cccc1c23)/c1ccccn1,3,5.3*,8.6*,-65,10,0,1,10*
CN=c1scc(-c2ccc([N+](=O)[O-])cc2)n1/N=C/c1ccco1,1,2,-2,1,4,-2,.,.
O=C1C(Cl)=C(Nc2cccc(O)c2)C(=O)N1Cc1ccccc1,-1,-1,-1,-37,-7,-1,.,.
CC(C)C[C@@H](CCCc1ccccc1)CCC(=O)N(c1ccccc1)c1ccccc1,-1,.,-2,.,-3,-2,.,.
CCCCNC(=O)Nc1nnc(-c2ccccc2)o1,0,0,-1,31,2,-1,.,.
COc1ccc(OCC(=O)Nc2ccc(S(=O)(=O)Nc3cc(C)on3)cc2)cc1,1,-1,1,14,-1,0,.,.
COc1ccc(Cl)cc1C(=O)O/N=C(\N)c1ccccn1,2,3,7.1*,-23,6,0,0,4
Cc1ccc(Nc2nnc(SCC(=O)NCCN3C(=O)CSC3=O)s2)cc1C,2,0,12*,4,11*,-1,0,3
CCOC(=O)c1c(C)nc(-c2ccccc2)nc1N,3,4.8*,9.2*,-8,16*,1.5*,1,14*
CN(C)S(=O)(=O)c1ccc(C(=O)N2CCN(C(=O)C3CCCO3)CC2)cc1 (centres undefined),1,0,-2,.,3,-1,.,.
CCc1ccc(Nc2nnc(SCC(=O)NC(=O)c3cccn3C)s2)cc1,0,1,2,4,0,-1,.,.
CCCCn1cnc2c(oc3nc4c(cc32)CCCC4)c1=O,3,0,8.3*,-5,11*,0,1,4
C=CCNc1nc(-c2ccc(OC)cc2OC)cs1,3,3,8.1*,-17,11*,0,1,8.0*
Cc1ccc(-c2noc(-c3ccccc3F)n2)cc1,3.7*,2,17*,13,12*,2.1*,2,13*
Clc1nc(-c2ccccn2)nc2scc(-c3ccccc3)c12,2,1,12*,-22,14*,0,1,6.6*
Cc1cc(C(=O)COC(=O)c2ccc(Br)o2)c(C)n1C,0,0,1,-3,6,0,.,.
CC(=O)Oc1ccc(C(=O)Nc2ccc3c(c2)OCCO3)cc1,3,2,9.1*,-7,11*,1,2,8.5*
